The results in this text go back to PubChem BioAssay (EPA / NIEHS).

Results filed as inconclusive are left out. The source made the active and inactive calls. How the source made its calls: active means hit-call score of the fitted dose curve at least 0.9, where 1 is the maximum; inconclusive means response in the unintended direction; inactive means score below 0.9.

zebrafish Estrogen Receptor (ESR1), esr1 (gene 259252), sequence (P57717 whole entry, looked up, the tested form may be a part): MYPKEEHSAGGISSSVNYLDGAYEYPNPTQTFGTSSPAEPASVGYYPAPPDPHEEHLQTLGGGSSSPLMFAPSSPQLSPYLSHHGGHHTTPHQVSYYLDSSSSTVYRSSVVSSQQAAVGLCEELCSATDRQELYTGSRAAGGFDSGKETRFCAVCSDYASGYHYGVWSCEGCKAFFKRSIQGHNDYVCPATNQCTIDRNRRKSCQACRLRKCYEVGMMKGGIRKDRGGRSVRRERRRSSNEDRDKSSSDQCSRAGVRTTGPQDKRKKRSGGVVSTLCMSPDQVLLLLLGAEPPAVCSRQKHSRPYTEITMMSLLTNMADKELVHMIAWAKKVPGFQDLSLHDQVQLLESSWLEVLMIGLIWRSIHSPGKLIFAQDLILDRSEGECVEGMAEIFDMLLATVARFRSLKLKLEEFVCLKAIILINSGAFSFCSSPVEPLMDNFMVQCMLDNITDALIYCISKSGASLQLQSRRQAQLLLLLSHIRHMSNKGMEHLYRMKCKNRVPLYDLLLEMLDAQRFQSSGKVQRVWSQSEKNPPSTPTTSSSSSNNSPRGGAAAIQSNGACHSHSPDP

For the first assay, the system named is zebrafish Androgen Receptor (AR), gene 100005148. Kind of assay: ATG_zfAR_XSP1: Attagene TRANS-FACTORIAL Multi-Species (XSP1) HepG2 Assay for zebrafish Androgen Receptor (AR) (AID 2283771). In short, it runs like this: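 HepG2 cells were transiently transfected with a zebrafish AR-GAL4 reporter system and partially stimulated with 3 nM 6-alpha-fluorotestosterone. Reporter mRNA was measured after 24 h dosing by RT-PCR with capillary electrophoresis, and gain-of-signal was fitted relative to DMSO.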
For the compound `CCCCC(CC)COC(=O)c1ccccc1C(=O)OCC(CC)CCCC` (configuration not stated), the compound was called inactive.

For the compound `C=CC1(C)OC(=O)N(c2cc(Cl)cc(Cl)c2)C1=O` (configuration not stated), the outcome was inactive.

Regarding `OC(c1ccc(Cl)cc1)(c1cncnc1)c1ccccc1Cl` (configuration not stated), the outcome was inactive.

On to `COc1ccc(C(c2ccc(OC)cc2)C(Cl)(Cl)Cl)cc1`, for which the compound was classed as inactive.

Another assay concerns the target zebrafish Estrogen Receptor (ESR1), esr1 (gene 259252) (UniProt P57717). Kind of assay: ATG_zfER1_XSP1: Attagene TRANS-FACTORIAL Multi-Species (XSP1) HepG2 Assay for zebrafish Estrogen Receptor (ESR1) (AID 2283772). Put shortly: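 HepG2 cells were transiently transfected with multiplexed GAL4-UAS reporter units driven by chimeric NR-GAL4 proteins, dosed for 24 h with 3 nM 6-alpha-fluorotestosterone present, and reporter mRNA quantified by RT-PCR and capillary electrophoresis versus DMSO.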
With `CCCCNC(=O)OCC#CI`, the outcome was inactive.

A word on the AC50: it is the concentration at which the activity in the assay is half-maximal. On to `OC(c1ccc(Cl)cc1)(c1cncnc1)c1ccccc1Cl` (configuration not stated), for which the AC50 was 26.4 µM (active).

Regarding `COc1ccc(C(c2ccc(OC)cc2)C(Cl)(Cl)Cl)cc1`, the compound was called inactive.

The subject of the next assay is zebrafish Estrogen Receptor (ESR2B), gene 317733. Kind of assay: ATG_zfER2b_XSP1: Attagene TRANS-FACTORIAL Multi-Species (XSP1) HepG2 Assay for zebrafish Estrogen Receptor (ESR2B) (AID 2283773). Put shortly: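 Gain-of-signal endpoint relative to DMSO: reporter transcript levels quantified by RT-PCR and capillary electrophoresis after 24 h compound exposure of HepG2 cells expressing a zebrafish ER2b-Gal4 chimera.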
With `CCCCNC(=O)OCC#CI`, the call was inactive.

On to `CCCCC(CC)COC(=O)c1ccccc1C(=O)OCC(CC)CCCC` (configuration not stated), for which the AC50 is 16.1 µM (active).

On to `C=CC1(C)OC(=O)N(c2cc(Cl)cc(Cl)c2)C1=O` (configuration not stated), for which the AC50 was 168 µM (active).

As for `OC(c1ccc(Cl)cc1)(c1cncnc1)c1ccccc1Cl` (configuration not stated), the AC50 was 8.4 µM (active).

Regarding `COc1ccc(C(c2ccc(OC)cc2)C(Cl)(Cl)Cl)cc1`, the AC50 was 1.08 µM (active).
